The record followed here is ChEMBL document CHEMBL1961873, “Compounds: GSK PKIS; Assays: Nanosyn kinase panel” (2012).

The first test deals with T1, Serine/threonine-protein kinase D3 (Homo sapiens) (UniProt O94806).
T1 sequence (whole entry): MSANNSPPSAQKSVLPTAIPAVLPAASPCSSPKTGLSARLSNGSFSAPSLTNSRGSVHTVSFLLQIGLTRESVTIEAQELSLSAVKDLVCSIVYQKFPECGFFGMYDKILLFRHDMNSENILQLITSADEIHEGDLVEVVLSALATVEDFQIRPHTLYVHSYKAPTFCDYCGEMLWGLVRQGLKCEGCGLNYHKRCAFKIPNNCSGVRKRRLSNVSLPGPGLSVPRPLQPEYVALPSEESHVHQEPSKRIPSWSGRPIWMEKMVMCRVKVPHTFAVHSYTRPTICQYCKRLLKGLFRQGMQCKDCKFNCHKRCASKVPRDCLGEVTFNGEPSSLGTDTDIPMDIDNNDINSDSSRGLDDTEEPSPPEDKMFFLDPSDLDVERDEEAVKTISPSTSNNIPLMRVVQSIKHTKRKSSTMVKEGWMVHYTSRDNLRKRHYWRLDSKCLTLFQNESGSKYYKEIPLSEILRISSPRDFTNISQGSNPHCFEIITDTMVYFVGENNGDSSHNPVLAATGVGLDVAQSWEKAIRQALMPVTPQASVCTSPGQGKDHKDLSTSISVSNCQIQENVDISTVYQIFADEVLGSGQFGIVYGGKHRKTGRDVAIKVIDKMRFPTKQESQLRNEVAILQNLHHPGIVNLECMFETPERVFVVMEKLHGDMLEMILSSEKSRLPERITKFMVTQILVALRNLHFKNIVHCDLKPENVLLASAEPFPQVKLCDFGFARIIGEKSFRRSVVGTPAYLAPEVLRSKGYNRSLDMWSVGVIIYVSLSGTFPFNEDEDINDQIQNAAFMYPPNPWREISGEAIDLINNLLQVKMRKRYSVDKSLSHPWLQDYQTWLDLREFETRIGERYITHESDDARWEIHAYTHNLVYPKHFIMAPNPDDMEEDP
As to conditions: at 0.1 µM.
Turning to `Cc1cc(-c2ccccn2)cc(C)c1/C=C/c1cncc(-c2nn[nH]n2)c1`, the inhibition (usually the relative decrease from the control value, in per cent) is 6.27%.
Same read-out and setting: the value for `COc1ccc2ncnc(Nc3ccc(OCc4ccccc4)cc3)c2c1` was 0.89%.
Same read-out and setting: the value for `CN(C)CCCn1c(-c2nonc2N)nc2cnccc21` was 4.93%.
In the case of `[O-][S+]1CCN(Cc2ccc(-c3ccc4ncnc(Nc5ccc(OCc6ccccc6)c(Cl)c5)c4c3)o2)CC1`, the inhibition was found to be 1.61%.
Still for that read-out and setting: the value for `OCc1ccc(-c2nc(-c3ccccn3)c(-c3ccc4c(c3)OCO4)[nH]2)cc1` was 5.74%; that for `COc1cc(Nc2nccc(-c3cnn4ncccc34)n2)cc(OC)c1` was -0.68%.

Another test has as its target T1, Serine/threonine-protein kinase D3 (Homo sapiens). As to conditions: at 1 µM.
Consider `CS(=O)(=O)CCNCc1nc(-c2ccc3ncnc(Nc4ccc(OCc5cccc(C(F)(F)F)c5)cc4)c3c2)cs1`, for which the inhibition worked out at 2.19%.
Same read-out and setting: as for `Nc1nccc(-c2c(-c3ccc(F)cc3)ncn2CCCN2CCOCC2)n1`, the figure is 4.86%; as for `NS(=O)(=O)c1ccc(Nc2cc(-c3cccc(O)c3)n[nH]2)cc1`, 8.42%.
Same read-out and setting: the value for `NS(=O)(=O)c1cccc(Nc2cc(-c3ccc(F)cc3)n[nH]2)c1` was 3.78%; that for `Cc1ccc2c(-c3ccnc(Nc4ccc5c(c4)OCCO5)n3)c(-c3ccc(C(F)(F)F)cc3)nn2n1` was 2.26%; that for `Cc1cc(O)cc(C)c1/C=C/c1cncc(C(=O)N(C)C)c1` was 3%.
On the same count and under the same terms, as for `CN(C)c1cc2c(Nc3ccc4c(cnn4Cc4ccccc4)c3)ncnc2cn1`, the figure is 4.21%.
Regarding `COC(=O)c1ccc2c(c1)C(=Cc1cc(Br)c(O)c(Br)c1)C(=O)N2`, the inhibition is 5.87%.
Take `Nc1nccc(-c2c(-c3ccc(F)cc3)nn3cc(C(F)(F)F)ccc23)n1`: the inhibition worked out at 3.75%.
Same read-out and setting: as for `COc1cccc(-n2nc(C)c3c(N/N=C(\C)c4ccncc4)ncnc32)c1`, the figure is 0.59%.
